Assay [1] can be described thus: NCI Yeast Anticancer Drug Screen. Data for the rad50 strain (AID 155).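 Further: 0% = growth of vehicle-only cultures of the same strain.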 To be noted: S. cerevisiae rad50 strain growth inhibition; at 50.0 µM; active compounds read high. In outline: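 Growth of the mutant yeast was measured after compound exposure and referenced to vehicle-treated cultures.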
A short description of assay [2]: NCI Yeast Anticancer Drug Screen. Data for the mec2-1 strain (AID 157). The conditions noted are these: S. cerevisiae mec2-1 strain, at 50.0 µM, active compounds read high. The method, boiled down:
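Growth inhibition is read against vehicle-treated controls after compound exposure of the mec2-1 yeast strain, which is defective in DNA damage repair or cell cycle control.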

A short description of assay [3]: NCI Yeast Anticancer Drug Screen. Data for the sgs1 mgt1 strain (AID 161).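 Further: 0% = growth of cultures given vehicle only.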 To be noted: S. cerevisiae sgs1 mgt1 strain, at 50.0 µM, active compounds read high. In outline:
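Growth of a repair-deficient yeast mutant was monitored after compound treatment and expressed as inhibition relative to vehicle-treated cultures.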

Assay [4] can be described thus: NCI Yeast Anticancer Drug Screen. Data for the cln2 rad14 strain (AID 165).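 Further: 0% = growth equal to vehicle treated cultures.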 To be noted: S. cerevisiae cln2 rad14 strain, at 50.0 µM, active compounds read high. In outline:
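Growth inhibition, relative to vehicle-treated controls, is the read-out. The test organism is a yeast strain with defined genetic alterations, cln2 rad14.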

Assay [5] can be described thus: NCI Yeast Anticancer Drug Screen. Data for the bub3 strain (AID 167). The conditions noted are these: S. cerevisiae bub3 mutant strain, at 50.0 µM, active compounds read high. The method, boiled down: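 Whole-cell yeast assay. The mutant strain was incubated with compounds, and growth inhibition was determined by comparison with vehicle-treated cells.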
The nature of assay [6]: NCI Yeast Anticancer Drug Screen. Data for the mlh1 rad18 strain (AID 175). To be noted: S. cerevisiae mlh1 rad18 strain growth inhibition; at 50.0 µM; active compounds read high. The method, boiled down: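 Cells of a genetically altered yeast strain, deficient in DNA damage repair, were treated with compound. Their growth was then compared with that of vehicle-treated cultures to give inhibition.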

Compounds without any hit were thinned out: in the full panel of roughly 79,000, 15% have a hit. Unmarked numbers belong to inactive results. The source made the active and inactive calls. No stated cut-off is given here; in the data, active means growth inhibition above about 70%; inactive means the rest.

For the compound `O=C(NNc1nc(CCl)cs1)c1ccccc1Cl`, the growth inhibition in assay [1] is -0.15%; in assay [2] it was -31.6%; in assay [3], 4.75%; in assay [4], 7.35%; in assay [5] it was -11.1%; in assay [6], -11.6%.

In the case of `CC1CCc2c(O)ccc(O)c21` (stereo unspecified), the growth inhibition in assay [1] was 5.7%; in assay [2], 5.4%; in assay [3], 2.5%; in assay [4], -15.2%; in assay [5], -5%; in assay [6] it was 8.1%.

`NC(=O)c1[nH]nc(C2OC(CO)C(O)C2O)c1O` (stereo unspecified): the growth inhibition in assay [1] was 8%; in assay [2], -27.2%; in assay [3] it was 7.35%; in assay [4] it was -0.05%; in assay [5], -22.9%; in assay [6], 8.75%.

On to `COC(=O)c1cc2ccccc2c2c3c(ccc12)OCO3`, for which the growth inhibition in assay [1] was 9.4%; in assay [2], -0.15%; in assay [3] it was -10.3%; in assay [4], -43.6%; in assay [5] it was -4.05%; in assay [6], -14.3%.

In the case of `O=c1oc2ccccc2c(O)c1Cc1cccc(Cc2c(O)c3ccccc3oc2=O)c1`, the growth inhibition is 11.9% in assay [1]; 5.05% in assay [2]; 4.9% in assay [3]; 9.3% in assay [4]; -11.3% in assay [5]; 5% in assay [6].

Turning to `CC1(C)OCCS1`, the growth inhibition in assay [1] is -4.2%; in assay [2], 18.1%; in assay [3] it was 6.7%; in assay [4] it was 18.6%; in assay [5] it was 20.6%; in assay [6], 13.9%.

Turning to `C=CCCCC(C#N)c1ccc2c(c1)OCO2` (stereo unspecified), the growth inhibition in assay [1] is -3.25%; in assay [2] it was -14.2%; in assay [3], -4.85%; in assay [4] it was -82%; in assay [5] it was -40.6%; in assay [6], -15.2%.

As for `CC(C)C(=O)/C=C/c1ccc(Cl)c(Cl)c1`, the growth inhibition in assay [1] was 41.2%; in assay [2], 28.2%; in assay [3], 26.4%; in assay [4], -1.85%; in assay [5], 18.9%; in assay [6], 26.8%.

In the case of `CCOC(=O)Cc1ccc(OC)c(OC)c1`, the growth inhibition in assay [1] was 3.45%; in assay [2], -7.05%; in assay [3], 3.9%; in assay [4], -17.1%; in assay [5] it was -2.8%; in assay [6], 1.4%.

Turning to `CC(/C=N\Nc1ccc([N+](=O)[O-])cc1)=N/N=C(N)N`, the growth inhibition in assay [1] is 8.35%; in assay [2], -2.9%; in assay [3], 9.55%; in assay [4], -10.9%; in assay [5], 3.1%; in assay [6] it was 18.7%.

As to `OC12C=CC(CCCC1)O2` (stereo unspecified), the growth inhibition in assay [1] was 0.35%; in assay [2], -6.65%; in assay [3], -7.4%; in assay [4], 3.2%; in assay [5], 10.3%; in assay [6], 4.9%.

As for `O=[N+]([O-])c1ccc(N/N=C/c2ccccc2Cl)c([N+](=O)[O-])c1`, the growth inhibition in assay [1] was 15.3%; in assay [2] it was -9.55%; in assay [3] it was -1.15%; in assay [4] it was -22.4%; in assay [5] it was 9.75%; in assay [6] it was 27.3%.

Consider `CCC1(C(=O)OC)CCC2C3CCC4CCCCC4(C)C3CCC21C` (stereo unspecified), for which the growth inhibition in assay [1] was 4.6%; in assay [2] it was -8.9%; in assay [3], 9.25%; in assay [4] it was -3.95%; in assay [5], 5.4%; in assay [6] it was 11.1%.

For `O=C(Oc1c(Cl)cc(Cl)cc1C=Nc1ccc(Cl)cc1)c1ccccc1`, the growth inhibition in assay [1] is 67.1%; in assay [2], 71.4% (active); in assay [3] it was 88.7% (active); in assay [4], 42.4%; in assay [5] it was 58.2%; in assay [6], 83.9% (active).

On to `O=C(Nc1ccc([N+](=O)[O-])c2c1C(=O)c1ccccc1C2=O)c1ccccc1`, for which the growth inhibition in assay [1] was -7.7%; in assay [2], -12.1%; in assay [3], -5.95%; in assay [4] it was -43.4%; in assay [5] it was 10.1%; in assay [6] it was -2.9%.

As to `CCCCCCCCCC(C(=O)OCC)(C(=O)OCC)C1CCCC1`, the growth inhibition in assay [1] was -26.9%; in assay [2], -4.6%; in assay [3] it was -12.1%; in assay [4] it was 5.75%; in assay [5], -7.8%; in assay [6], -30.1%.

With `O=C(C=c1sc(=CC(=O)c2ccccc2)s1)c1ccccc1`, the growth inhibition in assay [1] is -3.5%; in assay [2], -4.35%; in assay [3], 14.7%; in assay [4], -41.3%; in assay [5], 2.1%; in assay [6], -35.6%.

For the compound `O=C(OC(=O)c1cccnc1)c1cccnc1`, the growth inhibition in assay [1] is -30.2%; in assay [2] it was -9.5%; in assay [3] it was -7.75%; in assay [4] it was 11.5%; in assay [5], -2.85%; in assay [6], 6.65%.

For the compound `Nc1cc(C(=O)O)ccc1Cl`, the growth inhibition in assay [1] was -9.7%; in assay [2], -8.1%; in assay [3] it was -18.9%; in assay [4], -88.8%; in assay [5], -12.2%; in assay [6], -5.4%.

On to `NC1=NN(c2c(Cl)cc(Cl)cc2Cl)C(=O)C1`, for which the growth inhibition is 21.9% in assay [1]; -3.8% in assay [2]; 17.6% in assay [3]; 33.3% in assay [4]; 33% in assay [5]; 39.6% in assay [6].

As to `O=C(Nc1cc(C(F)(F)F)ccc1Cl)c1ccc(Cl)cc1Cl`, the growth inhibition in assay [1] was 8.2%; in assay [2] it was 11.2%; in assay [3], 1.7%; in assay [4], -0.75%; in assay [5], 9.9%; in assay [6] it was 13.7%.

The values above are taken from PubChem BioAssay (NCI).
